Compounds without any hit were thinned out: in the full panel of roughly 83,000, 20% have a hit.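 A percent growth of 40 corresponds to 60% growth inhibition; 0 means no net growth; -100 means all cells died. Active threshold: below 10.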 Active and inactive are the calls of the source.
Tests used:
Experiment in all cases: NCI-60 one-dose screen, 48 h (100 = growth as untreated, 0 = no growth, -100 = all killed)
Conditions in all cases: 10 µM unless noted
DU-145 prostate = system: DU-145 prostate
K-562 leukemia = system: K-562 leukemia
MALME-3M melanoma = system: MALME-3M melanoma
MDA-MB-231 breast = system: MDA-MB-231 breast
RXF 393 renal = system: RXF 393 renal
SF-268 CNS = system: SF-268 CNS
SF-295 CNS = system: SF-295 CNS
SF-539 CNS = system: SF-539 CNS
UACC-257 melanoma = system: UACC-257 melanoma
M14 melanoma = system: M14 melanoma
HCT-15 colon = system: HCT-15 colon
HT29 colon = system: HT29 colon
SNB-75 CNS = system: SNB-75 CNS
SNB-19 CNS = system: SNB-19 CNS
U251 CNS = system: U251 CNS
PC-3 prostate = system: PC-3 prostate
SK-MEL-5 melanoma = system: SK-MEL-5 melanoma
UACC-62 melanoma = system: UACC-62 melanoma
LOX IMVI melanoma = system: LOX IMVI melanoma
SK-MEL-28 melanoma = system: SK-MEL-28 melanoma

Measured: growth

COC(=O)[C@@H](NC(=O)NC(=O)NC(=O)CI)C(C)C
active: MALME-3M melanoma -46.4% | LOX IMVI melanoma -77.4%
inactive: DU-145 prostate 106% | K-562 leukemia 15.2% | MDA-MB-231 breast 72.5% | RXF 393 renal 83.3% | SF-268 CNS 95.8% | SF-295 CNS 95.3% | SF-539 CNS 92.7% | UACC-257 melanoma 87.1% | M14 melanoma 85.8% | HCT-15 colon 37% | HT29 colon 60.2% | SNB-75 CNS 102% | SNB-19 CNS 94.5% | U251 CNS 100% | PC-3 prostate 85.5% | SK-MEL-5 melanoma 85.2% | UACC-62 melanoma 83.1% | SK-MEL-28 melanoma 91.7%

C=C(C)[C@@H]1CC[C@]2(COCCCN)CC[C@]3(C)[C@H](CC[C@@H]4[C@@](C)(CCCNCCCN)[C@H](C(=C)C)CC[C@]43C)[C@@H]12
active: DU-145 prostate -83.4% [100 µM] | K-562 leukemia -34.1% [100 µM] | MALME-3M melanoma -58.2% [100 µM] | MDA-MB-231 breast -63.8% [100 µM] | RXF 393 renal -48.6% [100 µM] | SF-268 CNS -58.7% [100 µM] | SF-295 CNS -52.7% [100 µM] | SF-539 CNS -62.2% [100 µM] | UACC-257 melanoma -74.1% [100 µM] | M14 melanoma -35.4% [100 µM] | HCT-15 colon -53.4% [100 µM] | HT29 colon -23.1% [100 µM] | SNB-75 CNS -74.1% [100 µM] | SNB-19 CNS -60.1% [100 µM] | U251 CNS -51.5% [100 µM] | PC-3 prostate -53.9% [100 µM] | SK-MEL-5 melanoma -55.1% [100 µM] | UACC-62 melanoma -72.4% [100 µM] | LOX IMVI melanoma -49.7% [100 µM] | SK-MEL-28 melanoma -63.3% [100 µM]

COc1ccc(OC)c(NC=O)c1
inactive: DU-145 prostate 105% | K-562 leukemia 99.8% | MALME-3M melanoma 107% | MDA-MB-231 breast 106% | RXF 393 renal 103% | SF-268 CNS 99.6% | SF-295 CNS 106% | SF-539 CNS 103% | UACC-257 melanoma 102% | M14 melanoma 103% | HCT-15 colon 103% | HT29 colon 99.4% | SNB-75 CNS 100% | SNB-19 CNS 106% | U251 CNS 88.2% | PC-3 prostate 105% | SK-MEL-5 melanoma 110% | UACC-62 melanoma 99.7% | LOX IMVI melanoma 100% | SK-MEL-28 melanoma 115%

CN(C)CCCNc1nc(-c2cccc(C(Cl)(Cl)Cl)c2)nc(C(Cl)(Cl)Cl)n1
inactive: DU-145 prostate 112% | K-562 leukemia 88.2% | MALME-3M melanoma 88.9% | MDA-MB-231 breast 95.8% | RXF 393 renal 109% | SF-268 CNS 106% | SF-295 CNS 94.1% | SF-539 CNS 110% | UACC-257 melanoma 119% | M14 melanoma 102% | HCT-15 colon 108% | HT29 colon 94.9% | SNB-75 CNS 83.1% | SNB-19 CNS 102% | U251 CNS 105% | PC-3 prostate 98.4% | SK-MEL-5 melanoma 103% | UACC-62 melanoma 99.6% | LOX IMVI melanoma 87.7% | SK-MEL-28 melanoma 103%

CN(C)C(=S)Sc1ccc([N+](=O)[O-])cc1[N+](=O)[O-]
inactive: DU-145 prostate 64.7% | MDA-MB-231 breast 44.3% | SF-268 CNS 52.8% | SF-295 CNS 90.3% | SF-539 CNS 52.1% | UACC-257 melanoma 41.4% | SNB-75 CNS 57.4% | SNB-19 CNS 83.2% | PC-3 prostate 28.1% | SK-MEL-5 melanoma 17.2% | UACC-62 melanoma 33.5% | SK-MEL-28 melanoma 75.1%
active: K-562 leukemia 8.13% | MALME-3M melanoma -4.06% | RXF 393 renal -61.1% | M14 melanoma 8.95% | HCT-15 colon 5.29% | HT29 colon -16.6% | U251 CNS 6.55% | LOX IMVI melanoma -4.79%

CC(C)=CC/C=C(/C)[C@H]1CC[C@]2(C)[C@@H]1CC[C@@H]1[C@@]3(C)CCCNC(C)(C)[C@@H]3CC[C@]12C
active: DU-145 prostate -78.7% [100 µM] | K-562 leukemia -19.2% [100 µM] | MALME-3M melanoma -78.9% [100 µM] | MDA-MB-231 breast -74.7% [100 µM] | RXF 393 renal -70.1% [100 µM] | SF-268 CNS -48% [100 µM] | SF-295 CNS -77.8% [100 µM] | SF-539 CNS -86% [100 µM] | UACC-257 melanoma -72.3% [100 µM] | M14 melanoma -58.6% [100 µM] | HCT-15 colon -53.6% [100 µM] | HT29 colon -64.7% [100 µM] | SNB-75 CNS -84.4% [100 µM] | SNB-19 CNS -63.1% [100 µM] | U251 CNS -63.3% [100 µM] | PC-3 prostate -65% [100 µM] | SK-MEL-5 melanoma -71.2% [100 µM] | UACC-62 melanoma -95.2% [100 µM] | LOX IMVI melanoma -46% [100 µM] | SK-MEL-28 melanoma -87.1% [100 µM]

CCCCCn1sc(=O)n(Cc2ccc(CNC(=O)OCc3ccc4cccc(O)c4n3)cc2)c1=O
active: DU-145 prostate -15% | K-562 leukemia 3.39% | MALME-3M melanoma -77.7% | MDA-MB-231 breast -62.5% | RXF 393 renal -76.8% | SF-539 CNS -69.6% | UACC-257 melanoma 0.0301% | M14 melanoma -64.7% | HCT-15 colon -20.5% | HT29 colon -49.2% | SNB-75 CNS -4.62% | PC-3 prostate 3.68% | SK-MEL-5 melanoma -44.7% | UACC-62 melanoma -64.2% | LOX IMVI melanoma -91.5% | SK-MEL-28 melanoma -35%
inactive: SF-268 CNS 27.6% | SF-295 CNS 31.1% | SNB-19 CNS 37% | U251 CNS 20.1%

CC(C)CCNCC(C)(C)O
inactive: DU-145 prostate 118% | K-562 leukemia 109% | MALME-3M melanoma 121% | MDA-MB-231 breast 116% | RXF 393 renal 117% | SF-268 CNS 106% | SF-295 CNS 111% | SF-539 CNS 101% | UACC-257 melanoma 102% | M14 melanoma 110% | HCT-15 colon 99.1% | HT29 colon 103% | SNB-75 CNS 90.3% | SNB-19 CNS 109% | U251 CNS 104% | PC-3 prostate 98.6% | SK-MEL-5 melanoma 113% | UACC-62 melanoma 111% | LOX IMVI melanoma 101% | SK-MEL-28 melanoma 122%

Nc1cc(NN=C(c2ccc(O)cc2)c2ccc(O)cc2)c([N+](=O)[O-])cc1[N+](=O)[O-]
inactive: DU-145 prostate 91.3% | K-562 leukemia 78.4% | MALME-3M melanoma 105% | MDA-MB-231 breast 54.4% | SF-268 CNS 81.8% | SF-295 CNS 75.8% | HT29 colon 98.4% | SNB-75 CNS 78.2% | PC-3 prostate 64.2% | UACC-62 melanoma 42.3% | SK-MEL-28 melanoma 80.8%
active: RXF 393 renal -69.9% | SF-539 CNS -55.3% | UACC-257 melanoma -60.6% | M14 melanoma -52.9% | HCT-15 colon 4.01% | SNB-19 CNS -22.6% | U251 CNS 4.49% | SK-MEL-5 melanoma -85.4% | LOX IMVI melanoma -32.5%

CCOC(=O)c1c[nH]n2c(=S)ncnc12
inactive: DU-145 prostate 108% | K-562 leukemia 106% | MALME-3M melanoma 109% | MDA-MB-231 breast 109% | RXF 393 renal 113% | SF-268 CNS 98.5% | SF-295 CNS 109% | SF-539 CNS 105% | UACC-257 melanoma 102% | M14 melanoma 103% | HCT-15 colon 102% | HT29 colon 100% | SNB-75 CNS 90.7% | SNB-19 CNS 96.1% | U251 CNS 102% | PC-3 prostate 117% | SK-MEL-5 melanoma 105% | UACC-62 melanoma 97.5% | LOX IMVI melanoma 96.4% | SK-MEL-28 melanoma 108%

CCOC(=O)C1=C(C(=O)c2ccc(Br)cc2)C(c2ccc(Br)cc2)NC(=S)N1 (stereo not given)
inactive: DU-145 prostate 113% | K-562 leukemia 106% | MALME-3M melanoma 107% | MDA-MB-231 breast 109% | RXF 393 renal 109% | SF-268 CNS 98.6% | SF-295 CNS 102% | SF-539 CNS 99.5% | UACC-257 melanoma 109% | M14 melanoma 97.2% | HCT-15 colon 99% | HT29 colon 104% | SNB-75 CNS 93.1% | SNB-19 CNS 100% | U251 CNS 95.8% | PC-3 prostate 98.1% | SK-MEL-5 melanoma 103% | UACC-62 melanoma 94.8% | LOX IMVI melanoma 94% | SK-MEL-28 melanoma 105%

CCN(CC)c1ccc2cc(C(Nc3ccc(Br)c(C(F)(F)F)c3)c3nnnn3C(C)(C)C)c(=O)oc2c1 (stereo not given)
inactive: DU-145 prostate 103% | K-562 leukemia 88.2% | MALME-3M melanoma 88% | MDA-MB-231 breast 86.9% | RXF 393 renal 82.9% | SF-268 CNS 85.3% | SF-295 CNS 103% | SF-539 CNS 101% | UACC-257 melanoma 93.3% | M14 melanoma 103% | HCT-15 colon 94.8% | HT29 colon 85.9% | SNB-75 CNS 67.7% | SNB-19 CNS 86.1% | U251 CNS 86.6% | PC-3 prostate 79.7% | SK-MEL-5 melanoma 84.7% | UACC-62 melanoma 88.8% | LOX IMVI melanoma 98% | SK-MEL-28 melanoma 104%

CCn1cc(-c2[nH]c(=S)ncc2-c2ccc(Cl)cc2)c(-c2ccc(Br)cc2)n1
inactive: DU-145 prostate 100% | K-562 leukemia 120% | MALME-3M melanoma 108% | MDA-MB-231 breast 89.1% | RXF 393 renal 109% | SF-268 CNS 75.1% | SF-295 CNS 68.4% | SF-539 CNS 87.5% | UACC-257 melanoma 84.8% | M14 melanoma 66.7% | HCT-15 colon 85.5% | HT29 colon 92.1% | SNB-75 CNS 99.1% | SNB-19 CNS 75.6% | U251 CNS 74.3% | PC-3 prostate 64.3% | SK-MEL-5 melanoma 86.4% | UACC-62 melanoma 76.7% | LOX IMVI melanoma 86.8% | SK-MEL-28 melanoma 73.7%

Source: PubChem BioAssay (NCI)
